Reference: PubChem BioAssay (EPA / NIEHS)
Where “and” joins values, the source holds several entries; their conditions need not be identical. Equal values may be shown once. Some compounds were tested as several samples or in several runs, with calls that do not always agree. Calls of active or inactive are those of the source. Rule for the calls: active = hit-call score of the fitted dose curve at least 0.9, where 1 is the maximum; inactive = score below 0.9.

Key:
[1] = APR_HepG2_P-H2AX_72hr: Apredica 72-hour HepG2 Assay for H2AX Phosphorylation (AID 2282916); settings: imaging, actives raise or lower the signal;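 note: phospho-histone H2A.x immunostain intensity per cell marking DNA damage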
Outline: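 HepG2 human liver cells were exposed for 72 hr to compounds at 0.39–200 uM (10 concentrations, duplicate per plate) in 0.5% v/v DMSO. Fixed, permeabilized cells were immunolabeled for phospho-histone H2A.x with Hoechst 33342 and imaged by HCS fluorescence; bidirectional fit versus DMSO.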

[2] = APR_HepG2_MitoMembPot_72hr: Apredica 72-hour HepG2 Assay for Mitochondrial Membrane Potential (AID 2282917); settings: imaging, actives raise or lower the signal
Outline: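 Membrane potential read by MitoTracker Red CMXRos (250 nM, 30 min, pre-fixation) fluorescence imaging of HepG2 after 72 hr exposure. Ten concentrations, 0.39–200 uM, duplicate wells, 0.5% DMSO; fitted in both directions against DMSO baseline.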

[3] = APR_HepG2_MitoticArrest_72hr: Apredica 72-hour HepG2 Assay for Mitotic Arrest (AID 2282918); settings: high-content imaging, actives raise or lower the signal
Outline: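 HepG2 cells treated 72 h at 0.39–200 uM, 0.5% DMSO final; formaldehyde-fixed, stained with Hoechst 33342 and phospho-histone H3 antibody, imaged by high-content fluorescence; bidirectional fit versus DMSO.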

[4] = APR_HepG2_MicrotubuleCSK_72hr: Apredica 72-hour HepG2 Assay for Microtubule CSK Stabilty (AID 2282919); settings: HepG2 microtubule cytoskeleton, high-content imaging, actives raise or lower the signal
Outline: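 Read-out is tubulin fluorescence intensity from high-content imaging of HepG2 cells, with nuclei identified by Hoechst 33342. Treatment lasts 72 h at 0.39–200 uM, and curves are fitted bidirectionally against the DMSO negative control.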

[5] = APR_HepG2_StressKinase_72hr: Apredica 72-hour HepG2 Assay for Stress Kinase (AID 2282921); settings: HepG2 stress kinase (phospho-c-Jun) imaging, actives raise or lower the signal
Outline: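 Cells were exposed for 72 h to ten concentrations (0.39–200 uM, duplicate) at 0.5% v/v DMSO final, then fixed with 3.7% formaldehyde, permeabilized and immunostained for phospho-c-Jun (Cy3 secondary) with Hoechst nuclear counterstain.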

[6] = APR_HepG2_StressKinase_24hr: Apredica 24-hour HepG2 Assay for Stress Kinase (AID 2282922); settings: HepG2 stress kinase (phospho-c-Jun) imaging, actives raise or lower the signal
Outline: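 HepG2, 24 hr dosing, 0.39–200 uM in duplicate, 0.5% DMSO; formaldehyde fix (3.7%), 0.5% Triton X-100; anti-phospho-c-Jun + Cy3 secondary, Hoechst counterstain; ArrayScan imaging; bidirectional curve fit vs DMSO baseline.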

[7] = APR_HepG2_MitoMass_72hr: Apredica 72-hour HepG2 Assay for Mitochondrial Mass (AID 2282924); settings: high-content imaging, actives raise or lower the signal;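 note: MitoTracker Red CMXRos stain intensity per cell imaged as mitochondrial mass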
Outline: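 HepG2, 72 hr cmpd, 10 conc 0.39–200 uM in dup, DMSO 0.5% v/v. MitoTracker Red CMXRos 250 nM 30 min pre-fix; formaldehyde 3.7% fix 30 min RT. HCS imaging, gain/loss fit vs DMSO.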

[8] = APR_HepG2_NuclearSize_72hr: Apredica 72-hour HepG2 Assay for Nuclear Size (AID 2282925); settings: high-content imaging, actives raise or lower the signal
Outline: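 HepG2; cpd 0.39–200 uM, 10 conc, duplicate; 72 h; DMSO 0.5% v/v; fix 3.7% formaldehyde 30 min RT; Triton permeabilization; Hoechst 2 ug/mL; HCS imaging 20x; nuclear diameter; gain/loss fit vs DMSO.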

[9] = ATG_CRE_CIS: Attagene CIS-FACTORIAL HepG2 Assay for human cAMP Responsive Element (CRE) binding protein 3 (AID 2282926); settings: HepG2 CRE cis-reporter, Attagene multiplexed mRNA; actives raise or lower the signal
Outline: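 HepG2 cells transiently transfected with cis-element-driven multiple reporter transcription units; CRE reporter mRNA measured 24 h after dosing by RT-PCR, 6-FAM labelling, HpaI digestion and capillary electrophoresis. Bidirectional fit versus DMSO baseline.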

[10] = molecular target: CCAAT/enhancer-binding protein beta (Homo sapiens) (UniProt P17676); assay: ATG_C_EBP_CIS: Attagene CIS-FACTORIAL HepG2 Assay for human CCAAT/Enhancer Binding Protein (C/EBP) beta (AID 2282927); settings: HepG2 Attagene cis-factorial transcription factor reporter; actives raise or lower the signal
Outline: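 Endogenous C/EBPb-driven reporter transcripts measured in transfected human HepG2 cells at 24 h via RT-PCR and capillary electrophoresis of labelled fragments. Activity fitted in both directions relative to DMSO baseline.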

[11] = ATG_CMV_CIS: Attagene CIS-FACTORIAL HepG2 Assay for human CMV (Internal Marker) (AID 2282928); settings: HepG2 CMV promoter reporter, transcription factor profiling; actives raise or lower the signal;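 note: endpoint acts as a background internal control marker rather than a target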
Outline: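 HepG2 cells transiently transfected with multiple cis-regulated reporter units; 24 h compound exposure. Reporter mRNA quantified by RT-PCR, 6-FAM primer-extension labeling, HpaI digestion and capillary electrophoresis; bidirectional fitting against DMSO baseline.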

[12] = ATG_DR4_LXR_CIS: Attagene CIS-FACTORIAL HepG2 Assay for human Liver X Receptor (LXR), DR4 submotif (AID 2282929); settings: HepG2 Attagene DR4 cis-reporter, mRNA transcription; actives raise or lower the signal
Outline: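 HepG2 cells transiently transfected with cis-promoter-driven multiplexed reporter units (DR4 element) were dosed for 24 h. Reporter mRNA was quantified by RT-PCR, fluorescent primer extension, HpaI digestion and capillary electrophoresis; bidirectional fitting versus DMSO baseline.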

[13] = molecular target: Aryl hydrocarbon receptor (Homo sapiens) (UniProt P35869); assay: ATG_Ahr_CIS: Attagene CIS-FACTORIAL HepG2 Assay for human Aryl Hydrocarbon Receptor (Ahr) (AID 2282930); settings: HepG2 AhR cis-factorial reporter transcription; actives raise or lower the signal
Outline: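 Reporter mRNA levels, quantified by RT-PCR and fluorescent capillary electrophoresis, reflect endogenous AhR transcriptional activity in HepG2 cells carrying transfected cis-promoter reporter constructs. Readout at 24 h post-dose; gain or loss fitted against DMSO baseline.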

[14] = ATG_AP_1_CIS: Attagene CIS-FACTORIAL HepG2 Assay for human Activator Protein 1 (AP-1) (AID 2282931); settings: HepG2 Attagene cis-factorial AP-1 reporter mRNA; actives raise or lower the signal
Outline: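 HepG2 cells transiently transfected with cis-element-driven multiplex reporter units; 24 h compound exposure. Reporter mRNA quantified by RT-PCR, FAM-labelled fragments resolved by capillary electrophoresis; bidirectional fit versus DMSO baseline.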

[15] = ATG_AP_2_CIS: Attagene CIS-FACTORIAL HepG2 Assay for human Activator Protein 2 (AP-2) (AID 2282932); settings: HepG2 AP-2 cis-reporter, Attagene transcription factor profiling; actives raise or lower the signal
Outline: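 Step one: transient transfection of HepG2 with reporter transcription units. Step two: 24 h chemical exposure. Step three: RNA extraction, RT-PCR, labelled fragment analysis by capillary electrophoresis; DMSO serves as baseline.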

[16] = ATG_BRE_CIS: Attagene CIS-FACTORIAL HepG2 Assay for human Bone Morphogenetic Protein (BMP) Response Element (BRE) (AID 2282933); settings: HepG2 BMP response element reporter, Attagene transcription factor profiling; actives raise or lower the signal
Outline: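 Read-out: reporter mRNA induction quantified by RT-PCR and capillary electrophoresis after 24 h chemical exposure of transfected HepG2 cells. Endogenous factor activity on the BMP response element; gain or loss fitted against DMSO baseline.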

[17] = molecular target: Transcription factor E2F1 (Homo sapiens) (UniProt Q01094); assay: ATG_E2F_CIS: Attagene CIS-FACTORIAL HepG2 Assay for human E2F Transcription Factor 1 (AID 2282935); settings: HepG2 Attagene cis-reporter, E2F reporter RNA transcripts; actives raise or lower the signal
Outline: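 Total RNA from 24 h-treated, reporter-transfected HepG2 cells undergoes DNase I treatment, oligo(dT) reverse transcription, PCR and 6-FAM primer extension before capillary electrophoresis.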

[18] = molecular target: Retinoic acid receptor alpha (Homo sapiens) (UniProt P10276); assay: ATG_DR5_RAR_CIS: Attagene CIS-FACTORIAL HepG2 Assay for human Retinoic Acid Receptor Alpha (RARE), DR5 submotif (AID 2282934); settings: HepG2 Attagene cis-factorial RARE DR5 reporter, mRNA; actives raise or lower the signal;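 for AC50: reporter responds to endogenous RAR alpha beta and gamma in HepG2 not RARA alone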
Outline: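 Reporter transcripts from a DR5-regulated unit, measured via RT-PCR plus capillary electrophoresis, reflect endogenous RAR activity in transiently transfected human HepG2 liver cells. Exposure lasted 24 h; gain or loss of signal scored against DMSO.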

Measured: AC50

Transcription factor E2F1 (Homo sapiens), sequence (Q01094 whole entry, looked up): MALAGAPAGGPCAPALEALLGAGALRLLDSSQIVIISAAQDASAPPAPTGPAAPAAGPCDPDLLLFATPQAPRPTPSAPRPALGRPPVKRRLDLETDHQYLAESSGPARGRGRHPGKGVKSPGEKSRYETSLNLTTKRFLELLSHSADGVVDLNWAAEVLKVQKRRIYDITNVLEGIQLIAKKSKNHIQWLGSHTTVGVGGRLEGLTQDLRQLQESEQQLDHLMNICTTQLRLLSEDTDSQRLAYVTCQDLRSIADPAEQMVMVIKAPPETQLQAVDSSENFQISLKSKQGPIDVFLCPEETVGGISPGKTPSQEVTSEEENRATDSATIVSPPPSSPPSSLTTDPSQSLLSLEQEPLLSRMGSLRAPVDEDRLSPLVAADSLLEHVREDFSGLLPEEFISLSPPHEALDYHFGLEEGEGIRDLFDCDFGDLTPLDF
Retinoic acid receptor alpha (Homo sapiens), sequence (P10276 whole entry, looked up): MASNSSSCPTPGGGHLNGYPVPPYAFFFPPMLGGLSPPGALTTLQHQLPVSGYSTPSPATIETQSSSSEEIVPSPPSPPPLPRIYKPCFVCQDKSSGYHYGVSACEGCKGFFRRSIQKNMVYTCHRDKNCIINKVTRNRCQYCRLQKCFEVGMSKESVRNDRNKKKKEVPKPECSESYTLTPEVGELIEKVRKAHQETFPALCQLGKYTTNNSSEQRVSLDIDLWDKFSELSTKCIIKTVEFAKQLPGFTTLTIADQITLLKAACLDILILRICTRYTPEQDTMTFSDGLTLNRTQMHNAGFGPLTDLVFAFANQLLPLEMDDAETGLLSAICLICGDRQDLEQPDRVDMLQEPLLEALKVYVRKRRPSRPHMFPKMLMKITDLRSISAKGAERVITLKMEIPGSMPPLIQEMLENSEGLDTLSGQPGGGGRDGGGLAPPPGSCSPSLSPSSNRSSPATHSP
CCAAT/enhancer-binding protein beta (Homo sapiens), sequence (P17676 whole entry, looked up, the tested form may be a part): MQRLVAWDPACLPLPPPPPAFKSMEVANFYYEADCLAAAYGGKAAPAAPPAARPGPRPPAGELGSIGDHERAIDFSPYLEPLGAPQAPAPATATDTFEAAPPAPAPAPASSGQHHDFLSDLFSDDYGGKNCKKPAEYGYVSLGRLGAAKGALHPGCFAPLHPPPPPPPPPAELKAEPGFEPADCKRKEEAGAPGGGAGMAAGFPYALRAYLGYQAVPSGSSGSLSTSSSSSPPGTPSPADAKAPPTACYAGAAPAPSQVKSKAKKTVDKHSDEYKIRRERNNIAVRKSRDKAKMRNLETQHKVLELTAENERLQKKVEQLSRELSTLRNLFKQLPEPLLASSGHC
Aryl hydrocarbon receptor (Homo sapiens), sequence (P35869 whole entry, looked up): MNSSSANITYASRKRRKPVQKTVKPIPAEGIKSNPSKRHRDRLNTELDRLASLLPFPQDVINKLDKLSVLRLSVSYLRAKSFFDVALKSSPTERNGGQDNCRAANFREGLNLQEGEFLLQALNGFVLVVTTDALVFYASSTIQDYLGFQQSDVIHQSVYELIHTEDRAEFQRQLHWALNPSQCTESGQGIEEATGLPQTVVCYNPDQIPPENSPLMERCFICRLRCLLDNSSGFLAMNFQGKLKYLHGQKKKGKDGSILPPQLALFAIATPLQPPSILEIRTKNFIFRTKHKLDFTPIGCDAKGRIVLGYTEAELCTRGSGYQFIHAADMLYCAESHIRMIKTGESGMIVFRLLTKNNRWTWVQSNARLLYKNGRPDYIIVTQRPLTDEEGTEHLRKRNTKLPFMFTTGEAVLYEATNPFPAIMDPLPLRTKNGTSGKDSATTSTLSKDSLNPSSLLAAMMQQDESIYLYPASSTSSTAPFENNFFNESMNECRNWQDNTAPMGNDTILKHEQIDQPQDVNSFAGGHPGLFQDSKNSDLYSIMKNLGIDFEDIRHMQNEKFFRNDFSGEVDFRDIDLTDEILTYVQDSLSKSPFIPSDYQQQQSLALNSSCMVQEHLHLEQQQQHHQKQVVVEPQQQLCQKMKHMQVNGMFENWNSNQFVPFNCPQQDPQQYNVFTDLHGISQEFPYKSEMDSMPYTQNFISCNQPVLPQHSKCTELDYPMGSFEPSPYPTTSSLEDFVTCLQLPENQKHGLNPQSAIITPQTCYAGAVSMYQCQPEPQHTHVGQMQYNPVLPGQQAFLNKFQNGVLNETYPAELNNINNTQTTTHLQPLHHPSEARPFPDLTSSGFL

Oc1ccc(Cl)cc1Cl
not listed: [18]
inactive: all other assays above

Sc1ccccc1
inactive: [10] | [11] | [12] | [13] | [14] | [15] | [16] | [17]

O=C(NC(=O)c1cc(F)c(F)cc1Cl)Nc1cc(F)ccc1N1CCC(C(=O)O)CC1
not listed: [18]
inactive: all other assays above

ClC(Cl)=C(c1ccc(Cl)cc1)c1ccc(Cl)cc1
active: [3] 22.5 µM | [7] 60.2 µM | [10] 166 µM | [11] 57.2 µM [middle of 4 runs] | [12] 44.6 µM [middle of 4 runs] | [13] 19.8 µM and 122 µM | [14] 100 µM and 64.2 µM and 73.8 µM | [15] 135 µM | [17] 175 µM
inactive: [1] | [2] | [4] | [5] | [6] | [8] | [10] | [13] | [15] | [16] | [17]

ClC1=C(Cl)[C@]2(Cl)[C@@H]3[C@@H]4C[C@@H]([C@H]5O[C@@H]45)[C@@H]3[C@@]1(Cl)C2(Cl)Cl
active: [1] 41 µM | [3] 32.6 µM | [12] 16.7 µM
not listed: [18]
inactive: all other assays above

C[C@]12CCC(=O)C=C1CC[C@@H]1[C@@H]2CC[C@@]2(C)[C@H]1CC[C@]2(C)O
inactive: [1] | [2] | [3] | [4] | [5] | [6] | [7] | [8] | [9] | [10] | [11] | [12] | [13] | [14] | [15] | [16] | [18] | [17]
active: [12] 163 µM | [14] 114 µM | [15] 33.9 µM | [16] 91.5 µM and 64 µM

CCCCCCCCCC[N+](C)(C)CCCCCCCCCC
active: [1] 5.55 µM | [2] 41.2 µM | [3] 3.61 µM | [4] 15.6 µM | [7] 3.13 µM | [11] 179 µM | [12] 6.09 µM | [14] 192 µM | [15] 100 µM
inactive: [5] | [6] | [8] | [9] | [10] | [13] | [16] | [17]

OCC(O)CO
inactive: [9] | [10] | [11] | [12] | [13] | [14] | [15] | [16] | [17]
active: [13] 33.3 µM

Cc1ccccc1CO[C@@H]1C[C@@]2(C(C)C)CC[C@]1(C)O2
not listed: [18]
inactive: all other assays above

C=CC(=O)NCNC(=O)C=C
not listed: [9] | [18]
inactive: all other assays above

N#Cc1ccc(N(CC(N)=O)CC(F)(F)F)cc1C(F)(F)F
active: [18] 1.56 µM
inactive: all other assays above

CC#Cc1cc(C)nc(Nc2ccccc2)n1
active: [12] 75 µM | [13] 23 µM
not listed: [9] | [18]
inactive: all other assays above
